Test systems include SN12C renal; UO-31 renal; TK-10 renal; ACHN renal; CAKI-1 renal; A498 renal; CCRF-CEM leukemia; MOLT-4 leukemia; SR leukemia.
Holding throughout (test): NCI-60 one-dose screen, 48 h (100 = growth as untreated, 0 = no growth, -100 = all killed)
Holding throughout (settings): 10 µM

Among the data in PubChem BioAssay (NCI) are growth values, retold here.

Structures are written as SMILES. About 83,000 compounds went through this panel and 20% of them were active in at least one assay; those are over-represented in the sample as a whole.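 Percent growth is the endpoint: 0 to 100 indicates growth inhibition (40 means 60% inhibition), 0 means no net growth, and negative values indicate cell death.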 Values without a mark were called inactive. Activity calls are given as the source filed them. The calls were made as follows: active = growth percent below 10; inactive = the rest.

Turning to `Cn1c(C(N)=O)cc2c1-c1nc(Nc3ccccc3)ncc1CCC2`, the growth with SN12C renal was 28%; in the test with UO-31 renal, 12.5%; in the test with TK-10 renal, 23.7%; with ACHN renal, 25.6%; in the test with CAKI-1 renal, 23.5%; with A498 renal it was -43.8% (active). Also, the growth is 43.5% in the test on CCRF-CEM leukemia, 42.3% in the test on MOLT-4 leukemia and 17.3% in the test with SR leukemia.
On to `O=C1/C(=C\c2ccccc2)CN(C(=O)c2ccccc2)C/C1=C\c1ccccc1`, for which the growth was 5.88% (active) in the test on SN12C renal; 43% with UO-31 renal; 69.8% with TK-10 renal; 3.54% (active) in the test with ACHN renal; 33.3% with CAKI-1 renal; 45.1% with A498 renal. The growth in the test with CCRF-CEM leukemia was -0.797% (active); in the test with MOLT-4 leukemia it was 2.87% (active); with SR leukemia, -33% (active).
On to `Nc1c(C(=O)Nc2cccc(Br)c2)sc2nc3c(cc12)C(O)CCC3` (stereo not given), for which the growth with SN12C renal was 37.3%; with UO-31 renal it was 31.9%; in the test with TK-10 renal it was 56.7%; with ACHN renal it was 51.4%; in the test with CAKI-1 renal it was 25.6%; in the test with A498 renal it was -8.73% (active). The growth in the test on CCRF-CEM leukemia was 12.2%; in the test with SR leukemia, 3.95% (active).
In the case of `COc1ccc(-c2nn(-c3cccc(NC(=O)c4cccc(C(F)(F)F)c4)c3)cc2-c2ccncc2)cc1Cl`, the growth in the test with SN12C renal is 45.3%; in the test on UO-31 renal, 13.9%; in the test with TK-10 renal, 41%; in the test with ACHN renal it was 36.8%; with CAKI-1 renal, 11.3%; in the test on A498 renal, -11.9% (active). Further, the figures for the growth in the test on CCRF-CEM leukemia and in the test with SR leukemia were 7.1% (active) and 4.46% (active), respectively.
As to `Cc1ccc(Nc2cc(C)nc(NCCCNc3ccnc4cc(Cl)ccc34)n2)cc1`, the growth in the test on SN12C renal was -81% (active); in the test with UO-31 renal it was -95% (active); in the test on TK-10 renal, -94.7% (active); in the test on ACHN renal, -98.2% (active); in the test on CAKI-1 renal, -87.2% (active); with A498 renal, -59.4% (active). Also, in the test with MOLT-4 leukemia, the growth was -47.6% (active).
`COc1ccc(/C=C2/CN(CCC#N)C/C(=C\c3ccc(OC)cc3)C2=O)cc1`: the growth was -57% (active) in the test on SN12C renal; -43.8% (active) in the test with UO-31 renal; 16.2% with TK-10 renal; 8.83% (active) with ACHN renal; -19.4% (active) in the test on CAKI-1 renal; 56.3% in the test with A498 renal. Besides, the growth in the test with MOLT-4 leukemia was 3.59% (active).
For `O=C(Nc1ccccc1)Nc1cccc(-n2cc(-c3ccncc3)c(-c3ccc(O)c(Cl)c3)n2)c1`, the growth in the test with SN12C renal was 59.1%; in the test on UO-31 renal, 26.9%; in the test on TK-10 renal, 88.8%; in the test on ACHN renal, 43.1%; in the test on CAKI-1 renal it was 30.1%; in the test with A498 renal it was 82.5%. Moreover, the growth with CCRF-CEM leukemia was 29.9%; with SR leukemia, 11.9%.
As for `COc1ccc(-c2nsc3c2NC(=O)CC3c2ccc(F)cc2)cc1` (stereo not given), the growth in the test with SN12C renal was 51.6%; with UO-31 renal it was 48.7%; in the test with TK-10 renal it was 38.5%; with ACHN renal, 47.1%; with CAKI-1 renal, 24.3%; in the test on A498 renal, 53.8%. Also, the growth with CCRF-CEM leukemia is 45.3%; in the test with SR leukemia, 3.34% (active).
In the case of `O=C(Nc1cccc(-n2cc(-c3ccncc3)c(-c3ccc(O)c(Cl)c3)n2)c1)c1ccc(Cl)c(Cl)c1`, the growth with SN12C renal is 70.9%; with UO-31 renal it was 36.3%; with TK-10 renal, 104%; in the test on ACHN renal, 49%; with CAKI-1 renal, 13%; with A498 renal it was 74.6%. For the same compound, the growth in the test on CCRF-CEM leukemia is 33%; with MOLT-4 leukemia, 45.8%; in the test with SR leukemia, 15.1%.
Consider `COc1cc(NC(=O)c2sc3nc4c(cc3c2N)C(O)CCC4)cc(OC)c1` (stereo not given), for which the growth in the test with SN12C renal is 93.5%; in the test with UO-31 renal it was 85.1%; in the test with TK-10 renal, 102%; with ACHN renal, 100%; in the test on CAKI-1 renal, 90.4%; in the test with A498 renal, 55.2%. Besides, the growth in the test on CCRF-CEM leukemia is 68.7%; with SR leukemia, 16.8%.
On to `COc1cc2cc3c(nc2cc1OC)CCN3Cc1ccc(NC(=O)Nc2ccc(F)cc2F)cc1`, for which the growth was 79.9% with SN12C renal; 68.9% in the test on UO-31 renal; 94.6% in the test with TK-10 renal; 85.2% in the test with ACHN renal; 62.3% with CAKI-1 renal; 49.4% in the test on A498 renal. Moreover, the growth with CCRF-CEM leukemia is 71.7%; in the test with SR leukemia, 62.1%.
Regarding `COc1ccc(-c2nc3sc(C4CC4)nn3c2/C=C2/C(=O)Nc3ccc(OC)cc32)cc1`, the growth in the test on SN12C renal was 91.9%; with UO-31 renal, 75.6%; in the test on TK-10 renal it was 95.8%; in the test with ACHN renal, 78%; in the test on CAKI-1 renal, 78.8%; in the test on A498 renal, 49.4%. Besides, the growth in the test on CCRF-CEM leukemia was 75.8%; in the test on SR leukemia it was 26.5%.
For the compound `c1ccc(CSc2nnc3c4c5c(sc4nc(-c4cccnc4)n23)CCCCCC5)cc1`, the growth in the test on SN12C renal was 56.5%; in the test on UO-31 renal, 94.8%; in the test with TK-10 renal, 72.2%; in the test on ACHN renal, 73.7%; with CAKI-1 renal it was 71.6%; with A498 renal, 58.5%. The results for the growth with CCRF-CEM leukemia and in the test with SR leukemia were 25.2% and 46.5%, respectively.
Regarding `COc1cc(Cl)cc(-c2nn(-c3cccc(NC(=O)Nc4ccc(Cl)c(Cl)c4)c3)cc2-c2ccncc2)c1`, the growth in the test on SN12C renal is 15.5%; with UO-31 renal, 0.635% (active); in the test on TK-10 renal, 19.8%; in the test with ACHN renal, 9.65% (active); with CAKI-1 renal, 7.49% (active); in the test with A498 renal, -9.54% (active). Besides, the growth with CCRF-CEM leukemia was 5.73% (active); in the test on MOLT-4 leukemia, -16.1% (active); in the test on SR leukemia, -18.5% (active).
As to `COc1ccccc1CNCCCN1C(=O)c2ccc3c4c(ccc(c24)C1=O)C(=O)N(CCCN)C3=O`, the growth with SN12C renal was -89% (active); in the test with UO-31 renal, -20.8% (active); with TK-10 renal it was -3.35% (active); in the test with ACHN renal it was 2.62% (active); in the test with CAKI-1 renal it was 31.3%; in the test with A498 renal, -0.046% (active). The growth in the test on CCRF-CEM leukemia was -10.4% (active); with SR leukemia, 5.24% (active).
For `Cc1[nH]nc2c1C(c1cnn(C)c1)C(C#N)=C(N)O2` (stereo not given), the growth in the test with SN12C renal was 103%; in the test with UO-31 renal, 81.3%; in the test on TK-10 renal, 102%; with ACHN renal, 104%; in the test on CAKI-1 renal, 102%; in the test with A498 renal, 69.9%. Further, the results for the growth with CCRF-CEM leukemia, in the test on MOLT-4 leukemia and in the test with SR leukemia were 101%, 98.6% and 89.3%, respectively.
For the compound `S=C1SCC(c2ccccc2)S1` (stereo not given), the growth in the test on SN12C renal was 101%; in the test with UO-31 renal it was 104%; in the test with TK-10 renal, 107%; in the test on ACHN renal, 101%; in the test on CAKI-1 renal, 97.1%; in the test with A498 renal, 102%. In addition, the growth is 101% in the test on CCRF-CEM leukemia, 107% with MOLT-4 leukemia and 103% in the test with SR leukemia.
